Legend:
[1] = biological target: T1, Serine/threonine-protein kinase TBK1 (Homo sapiens) (UniProt Q9UHD2); settings: at 1 µM;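 also: values are mean inhibition of TBK1, screened as part of the GSK published kinase inhibitor set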
T1 sequence (whole entry): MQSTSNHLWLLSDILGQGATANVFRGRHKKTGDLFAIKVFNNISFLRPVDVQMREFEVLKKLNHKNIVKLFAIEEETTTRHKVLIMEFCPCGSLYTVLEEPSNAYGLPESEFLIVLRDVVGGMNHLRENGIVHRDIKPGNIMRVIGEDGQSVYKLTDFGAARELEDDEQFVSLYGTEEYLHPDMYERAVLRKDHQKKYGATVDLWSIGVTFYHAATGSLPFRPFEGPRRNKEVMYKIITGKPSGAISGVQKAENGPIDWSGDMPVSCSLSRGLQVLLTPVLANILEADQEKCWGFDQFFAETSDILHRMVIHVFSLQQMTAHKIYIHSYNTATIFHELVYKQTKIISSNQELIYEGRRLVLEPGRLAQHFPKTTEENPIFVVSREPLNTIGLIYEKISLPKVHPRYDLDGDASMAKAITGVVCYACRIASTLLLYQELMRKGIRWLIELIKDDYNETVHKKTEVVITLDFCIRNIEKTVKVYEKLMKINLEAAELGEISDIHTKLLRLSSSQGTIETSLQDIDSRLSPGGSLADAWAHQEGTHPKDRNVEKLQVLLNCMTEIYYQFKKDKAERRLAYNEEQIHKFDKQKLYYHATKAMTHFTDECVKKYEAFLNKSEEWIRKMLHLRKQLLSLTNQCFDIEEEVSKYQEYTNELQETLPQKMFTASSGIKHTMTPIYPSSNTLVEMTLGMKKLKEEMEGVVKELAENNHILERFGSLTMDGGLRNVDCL

[2] = biological target: T2, Testis-specific serine/threonine-protein kinase 1 (Homo sapiens) (UniProt Q9BXA7); settings: at 0.1 µM
T2 sequence (whole entry): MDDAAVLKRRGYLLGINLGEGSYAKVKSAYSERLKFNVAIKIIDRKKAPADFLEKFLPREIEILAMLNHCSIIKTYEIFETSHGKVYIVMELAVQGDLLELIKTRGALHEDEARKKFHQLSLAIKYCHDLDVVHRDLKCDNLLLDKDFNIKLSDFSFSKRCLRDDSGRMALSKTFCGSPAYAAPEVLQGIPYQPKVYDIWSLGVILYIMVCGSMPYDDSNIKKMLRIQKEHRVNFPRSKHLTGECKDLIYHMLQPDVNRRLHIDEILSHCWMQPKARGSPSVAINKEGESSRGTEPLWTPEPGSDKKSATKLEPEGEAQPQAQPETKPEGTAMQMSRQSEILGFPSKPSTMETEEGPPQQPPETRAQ

[3] = biological target: T2, Testis-specific serine/threonine-protein kinase 1 (Homo sapiens); settings: at 1 µM
[4] = biological target: T3, Testis-specific serine/threonine-protein kinase 2 (Homo sapiens) (UniProt Q96PF2); settings: at 0.1 µM
T3 sequence (whole entry): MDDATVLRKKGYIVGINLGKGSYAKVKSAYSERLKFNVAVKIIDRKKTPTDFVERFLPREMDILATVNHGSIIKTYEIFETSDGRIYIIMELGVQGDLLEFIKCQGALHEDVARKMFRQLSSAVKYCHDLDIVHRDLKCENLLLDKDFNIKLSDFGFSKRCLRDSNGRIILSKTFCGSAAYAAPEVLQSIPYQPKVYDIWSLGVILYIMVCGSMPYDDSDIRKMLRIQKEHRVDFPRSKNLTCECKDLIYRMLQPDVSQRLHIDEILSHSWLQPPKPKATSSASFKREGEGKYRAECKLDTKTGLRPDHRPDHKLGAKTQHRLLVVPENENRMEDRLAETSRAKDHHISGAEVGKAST

[5] = biological target: T3, Testis-specific serine/threonine-protein kinase 2 (Homo sapiens); settings: at 1 µM
[6] = biological target: Casein kinase I isoform alpha (Homo sapiens) (UniProt P48729); settings: at 0.1 µM
[7] = biological target: Casein kinase I isoform alpha (Homo sapiens) (UniProt P48729); settings: at 1 µM
[8] = biological target: Casein kinase I isoform gamma-1 (Homo sapiens) (UniProt Q9HCP0); settings: at 0.1 µM
[9] = biological target: Casein kinase I isoform gamma-1 (Homo sapiens) (UniProt Q9HCP0); settings: at 1 µM
[10] = biological target: Casein kinase I isoform gamma-2 (Homo sapiens) (UniProt P78368); settings: at 0.1 µM;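 also: values are mean inhibition figures reported as part of the GSK PKIS dataset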
Casein kinase I isoform gamma-2 (Homo sapiens), sequence (P78368 whole entry, looked up, canonical isoform): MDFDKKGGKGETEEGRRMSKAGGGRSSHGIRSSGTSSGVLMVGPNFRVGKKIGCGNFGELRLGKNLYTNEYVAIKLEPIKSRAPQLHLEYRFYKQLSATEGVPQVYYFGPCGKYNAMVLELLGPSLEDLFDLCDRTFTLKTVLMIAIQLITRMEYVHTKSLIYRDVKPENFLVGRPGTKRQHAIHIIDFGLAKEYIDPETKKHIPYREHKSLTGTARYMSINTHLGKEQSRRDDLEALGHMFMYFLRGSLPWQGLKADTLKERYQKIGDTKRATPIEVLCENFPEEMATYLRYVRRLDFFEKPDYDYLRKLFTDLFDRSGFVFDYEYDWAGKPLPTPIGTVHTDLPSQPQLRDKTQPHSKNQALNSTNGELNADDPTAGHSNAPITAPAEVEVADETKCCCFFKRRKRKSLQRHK

Casein kinase I isoform alpha (Homo sapiens), sequence (P48729 2-337 limits assumed): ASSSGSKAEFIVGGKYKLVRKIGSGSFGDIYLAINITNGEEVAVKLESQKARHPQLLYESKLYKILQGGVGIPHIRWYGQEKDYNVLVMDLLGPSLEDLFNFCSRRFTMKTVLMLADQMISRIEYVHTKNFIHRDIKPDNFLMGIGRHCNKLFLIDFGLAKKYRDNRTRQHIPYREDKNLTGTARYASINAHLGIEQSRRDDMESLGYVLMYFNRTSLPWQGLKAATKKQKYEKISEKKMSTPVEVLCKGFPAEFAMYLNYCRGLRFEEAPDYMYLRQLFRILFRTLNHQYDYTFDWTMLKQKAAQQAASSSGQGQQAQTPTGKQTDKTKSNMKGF
Casein kinase I isoform gamma-1 (Homo sapiens), sequence (Q9HCP0 whole entry, looked up, canonical isoform): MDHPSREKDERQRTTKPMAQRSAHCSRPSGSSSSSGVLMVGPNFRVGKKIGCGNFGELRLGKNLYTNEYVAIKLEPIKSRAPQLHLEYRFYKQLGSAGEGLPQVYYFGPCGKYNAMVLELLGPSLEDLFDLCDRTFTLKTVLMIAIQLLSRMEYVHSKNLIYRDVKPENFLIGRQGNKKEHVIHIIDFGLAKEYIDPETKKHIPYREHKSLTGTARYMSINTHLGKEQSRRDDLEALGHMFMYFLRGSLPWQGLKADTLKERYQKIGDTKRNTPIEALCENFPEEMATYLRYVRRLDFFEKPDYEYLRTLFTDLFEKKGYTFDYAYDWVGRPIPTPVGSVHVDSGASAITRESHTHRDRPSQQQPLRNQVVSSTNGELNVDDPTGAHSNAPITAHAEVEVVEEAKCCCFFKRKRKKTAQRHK

| SMILES | inhibition [1] [%] | inhibition [2] [%] | inhibition [3] [%] | inhibition [4] [%] | inhibition [5] [%] | inhibition [6] [%] | inhibition [7] [%] | inhibition [8] [%] | inhibition [9] [%] | inhibition [10] [%] |
| --- | --- | --- | --- | --- | --- | --- | --- | --- | --- | --- |
| COc1cccc(-n2ncc3c(N/N=C/c4ccc(C(=O)NCCN(C)C)cc4)ncnc32)c1 | 11.2 | 1.35 | 0.43 | -0.44 | -0.81 | 1.58 | 7.14 | 2.73 | 11.7 | 1.5 |
| Cc1c2ccc(N(C)c3ccnc(Nc4cccc(S(N)(=O)=O)c4)n3)cc2nn1C | 8.43 | 3.59 | 3.32 | 1.26 | 1.14 | 3.21 | 4.51 | 1.31 | 1.52 | -0.37 |
| FC(F)(F)CNc1nccc(-c2cnn3ncccc23)n1 | 0.21 | 3.33 | 2.64 | -0.54 | -0.28 | 3.2 | 23.5 | 2.54 | 6.11 | 3.35 |
| CCS(=O)(=O)c1ccc(OC)c(Nc2ncc(-c3cccc(C(C)=O)c3)o2)c1 | 5.54 | 2.02 | 5.38 | 3.72 | 1.57 | 0.47 | 2.36 | 2.26 | 2.79 | 2.75 |
| COc1cc(N2CCN(C(C)C)CC2)ccc1Nc1nc(Nc2cccc(F)c2C(=O)O)c2cc[nH]c2n1 | 6.19 | 21.1 | 70.9 | 9.88 | 49.2 | 6.82 | 7.9 | 3.56 | 5.73 | 2.68 |
| Cn1c(-c2nonc2N)nc2cnccc21 | 7.42 | 3.15 | 3.81 | 2.01 | 0.12 | 3.34 | 6.21 | 2.61 | 2.68 | 2.2 |
| c1ccc(-c2n[nH]cc2-c2ccnc(-c3ccc(OCCn4ccnc4)cc3)c2)nc1 | 0.29 | 1.73 | 2.8 | 2.08 | 1.93 | 3.33 | 18.1 | 0.69 | 3.14 | 0.83 |
| NC(=O)c1ccc2c(-c3ccnc(NCCCO)n3)c(-c3ccc(F)cc3)nn2c1 | 4.69 | 3.95 | 3.68 | 2.67 | 2.23 | 25.3 | 67.6 | 7.1 | 19.8 | 5.87 |
| NS(=O)(=O)c1ccc(N/N=C2\C(=O)Nc3cccc(CCc4ccncc4)c32)cc1 | 4.17 | 2.49 | 1.9 | 0.54 | 1.32 | 1.84 | -0.19 | 0.44 | 0.85 | 0.15 |
| Cc1cc(O)cc(C)c1/C=C/c1cncc(C(=O)OC(C)(C)C)c1 | 2.33 | 2.62 | 1.67 | 1.48 | 1.69 | 1.27 | 3.48 | 2.21 | 2.97 | 1.74 |
| CNC(=O)c1ncccc1Nc1nc(Nc2cc3c(cc2OC)CCCN3C(=O)CN(C)C)nc2[nH]ccc12 | 26.1 | 85.5 | 93.9 | 31 | 73.2 | 1.15 | 6.71 | 4.96 | 8.09 | 2.28 |
| CN(c1ccc(NC(=O)NCCN2CCOCC2)cc1)c1ccnc(Nc2ccc(CS(C)(=O)=O)cc2)n1 | 4.49 | 4.48 | 5.87 | 4.78 | 3.15 | 1.71 | 2.52 | 2.63 | 3.24 | 3.34 |
| O=C1Nc2ccccc2/C1=C1\CCc2cc(O)ccc21 | 13 | 3.88 | 6.96 | 1.83 | 2.14 | 4.95 | 9.64 | 5 | 6.41 | 3.27 |
| CCN1CCC(C(=O)Nc2n[nH]c3nnc(-c4cccc(F)c4F)cc23)CC1 | 0.85 | -0.97 | -0.75 | 0.04 | 0.43 | -1.81 | -0.5 | 1.73 | -0.13 | -0.42 |
| COc1ccc(-c2nn3ncccc3c2-c2ccnc(Nc3ccc(F)c(F)c3)n2)cc1 | 5.55 | 4.21 | 5.79 | 2.03 | 5.03 | 4.64 | 6.66 | 4.01 | 4.36 | 3.31 |
| CNC(=O)c1cncc(/C=C/c2ccccc2C)c1 | 6.39 | 4.49 | 5.13 | 3.39 | 2.6 | 1.22 | 5.05 | 2.73 | 3.62 | 2.46 |
